Bioassay records (PubChem BioAssay)
TrxR1 substrate: qHTS Assay for Substrates of Mammalian Selenoprotein Thioredoxin Reductase 1 (TrxR1): qHTS. Potency, µM (doses to about 114 µM), inactives show at the top dose activity change, negative = substrate turnover. Thioredoxin reductase 1, cytoplasmic (Rattus norvegicus), O89049. AID 588456, 2011. purified TrxR1 substrate turnover, NADPH consumption readout. 390,000 compounds, 0.01% hits; further: nearly all actives have a fitted effect of over 50% in size
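Rat TrxR1, dispensed at 90 nM, was prereduced with 400 uM NADPH (final) for 5 min at ~22 deg C, then incubated with compound 15 min before 400 uM selenite. A first-read NADPH fluorescence drop versus no-compound background flagged substrates.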
Sfp PPTase inh: qHTS Assay for Inhibitors of Bacillus subtilis Sfp phosphopantetheinyl transferase (PPTase); 4'-phosphopantetheinyl transferase ffp (Bacillus subtilis), Q9F4F7; Biochemical Sfp PPTase activity, qHTS; Potency, µM, for the others: largest response in the series, negative = inhibition, actives largely listed as inhibitors; 310,000 compounds, 3.5% hits; AID 1490, 2009;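 further: the enzyme is Sfp with the accession as filed and its product quenches rhodamine fluorescence; 0% = enzyme reaction without inhibitor and -100% = no enzyme wells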
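Buffer: 50 mM Hepes-Na pH 7.6, 10 mM MgCl2, 0.01% Nonidet P-40, 0.01% BSA. Enzyme 15 nM, pre-exposed to compound 15 min; substrates then added and fluorescence change tracked over 30 min.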
TrxR1 inh: qHTS Assay for Inhibitors of Mammalian Selenoprotein Thioredoxin Reductase 1 (TrxR1): qHTS. Potency, µM (doses to about 114 µM), without a hit: top-dose activity change, negative = inhibition, most hits filed as inhibitors. 390,000 compounds, 1% hits. Thioredoxin reductase 1, cytoplasmic (Rattus norvegicus), O89049. recombinant rTrxR1, NADPH fluorescence consumption, selenite substrate; further: nearly all actives have a fitted effect of over 65% in size
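Rat TrxR1 (90 nM in the dispensed reagent) was pre-reduced with 400 uM NADPH for 5 min at room temperature, then incubated with compound for 15 min. After 400 uM selenite was added, NADPH fluorescence (Ex 340/Em 450 nm) was followed for 8 min.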
IDH1 R132H inh: qHTS for Inhibitors of mutant isocitrate dehydrogenase 1 (IDH1): qHTS; Isocitrate dehydrogenase [NADP] cytoplasmic (Homo sapiens), O75874; IDH1-R132H enzyme, NADPH consumption, diaphorase/resazurin fluorescence; Potency, µM (doses to about 76.6 µM), for the others: at the top dose activity change, negative = inhibition, usual class: inhibitors; 390,000 compounds, 0.093% hits; further: nearly all actives have a fitted effect of over 65% in size
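IDH1-R132H (0.5 ug/mL) preincubated 30 min with compound, then NADPH (0.016 mM) and alpha-KG (2 mM) added; 80 min at RT, pH 7.5. Remaining NADPH coupled via diaphorase/resazurin to fluorescence (540/590 nm); concentration-response curves normalized to no-enzyme control.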
VDR inhibitor: Inhibitors of the vitamin D receptor (VDR): qHTS. Potency, µM, without a hit: max response, negative = inhibition, most hits filed as inhibitors. Vitamin D3 receptor (Homo sapiens), P11473. VDR-SRC2-3 peptide fluorescence polarization, 2 h. 400,000 compounds, 0.93% hits
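Inhibition of the VDR/SRC2-3 peptide interaction is quantified by fluorescence polarization. Compounds (23 nl, pintool) incubate with the reagents for 2 hours at ambient room temperature.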
PLK1 PBD block: qHTS for Inhibitors of PLK1-PDB (polo-like kinase 1 - polo-box domain): Primary Screen. Plk1 PBD binding of FITC phosphopeptide, fluorescence polarization. Potency, µM, for inactives: max response, negative = inhibition, most hits filed as inhibitors. 360,000 compounds, 2.8% hits. AID 720504, 2013; further: series mostly up to about 57 µM; nearly all actives have a fitted effect of over 65% in size
Target sequence (P53350 whole entry, looked up, the tested form may be a part): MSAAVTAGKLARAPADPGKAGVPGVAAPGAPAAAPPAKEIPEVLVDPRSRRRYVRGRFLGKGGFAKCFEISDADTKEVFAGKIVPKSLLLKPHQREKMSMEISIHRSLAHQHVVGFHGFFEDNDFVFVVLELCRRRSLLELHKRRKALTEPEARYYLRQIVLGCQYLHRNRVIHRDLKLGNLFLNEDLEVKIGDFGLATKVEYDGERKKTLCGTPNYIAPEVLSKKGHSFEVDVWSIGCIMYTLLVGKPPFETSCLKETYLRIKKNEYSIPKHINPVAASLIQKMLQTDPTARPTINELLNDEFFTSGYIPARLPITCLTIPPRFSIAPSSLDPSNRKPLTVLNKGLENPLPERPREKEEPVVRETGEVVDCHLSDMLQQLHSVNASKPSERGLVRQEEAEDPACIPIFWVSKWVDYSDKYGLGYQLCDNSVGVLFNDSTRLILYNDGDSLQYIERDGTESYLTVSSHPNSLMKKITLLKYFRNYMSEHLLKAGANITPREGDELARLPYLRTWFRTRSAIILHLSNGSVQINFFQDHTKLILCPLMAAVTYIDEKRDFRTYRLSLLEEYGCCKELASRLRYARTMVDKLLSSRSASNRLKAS
* hit, by the source's call; ? = inconclusive; nt = not tested or not shown; ! = repeats disagree; [ ] = dose if it differs, or a comment. A selection: hits, their analogues and other compounds. The true share with any hit is near 5.2%. The call rests on the fitted dose curve; in most records, active means well fitted curve in the direction sought with a large enough effect; inconclusive means small, poorly fitted or top-dose-only effect, or another doubt; inactive means no such curve, though single readings can be large; an effect the other way counts as inactive or inconclusive. Unless noted, on the % scale 0 is the no-effect control and ±100 the full control effect; potency means the concentration at half of the fitted maximal effect.

SMILES	TrxR1 substrate	Sfp PPTase inh	TrxR1 inh	IDH1 R132H inh	VDR inhibitor	PLK1 PBD block
O=C(CCCN1C(=O)/C(=C\c2ccco2)SC1=S)Nc1ccc(O)cc1C(=O)O	-15%	50µM*	50µM*	1%	?	17µM*
CCn1nc(NS(=O)(=O)c2ccccc2)c2cc3ccccc3nc21	-3%	32%	12%	-2%	?	27µM*
CC(C)(C)C(=O)CSc1ncccn1	-16%	45µM*	?	0%	?	?
COc1ccc(NC(=S)c2ccc3ccccc3n2)cc1	2%	22µM*	-1%	5%	?	6.7µM*
Cn1c(Cc2ccccc2)nnc1SCC(=O)c1ccc(Br)s1	-5%	20µM*	-31%	4%	-28%	21µM*
O=C(Cn1c(=O)c2cccn2c2cccnc21)NCc1ccccc1F	4%	nt	-5%	-1%	-2%	nt
CC(O)(c1cccc(F)c1)c1nc(-c2cc(F)cc(F)c2)cs1 (configuration not stated)	nt	nt	nt	nt	nt	-2%
COc1ccc(N(CC(=O)NCC(C)C)S(=O)(=O)c2ccccc2)cc1	9%[57.1 µM]	16%	17%[57.1 µM]	4%	?	19µM*
COc1ccc(CNC(=O)Nc2ccccc2)cc1	-2%	-8%	22%	-3%	?	12µM*
O=C(NCC(=O)N(c1ccc(Cl)cc1)C(C(=O)NC1CCCC1)c1ccncc1)c1ccco1 (configuration not stated)	0%	14%	25%[0.0914 µM]	3%	11%	-6%
CCN(CC)c1ccc(C(=O)c2ccccc2C(=O)O)c(O)c1	-20%	10%	-27%	9%	-15%	-6%
CC(=O)Nc1cc(-c2cccc(C(=O)N(C)C)c2)cn2c(-c3ccc(C(C)=O)cc3)cnc12	nt	nt	nt	nt	nt	-9%
CC(=O)c1ccc(NC(=O)CSc2ccc(-c3cccs3)nn2)cc1	0%	nt	6%	2%	10%	nt
O=C(CCCN1C(=O)/C(=C/c2ccco2)SC1=S)Nc1cccc(C(=O)O)c1	-2%	25µM*	-12%	10%	5%	-27%
CCOc1cc(C=O)cc(Br)c1OCC(N)=O	0%	26%	17%	-7%	-11%	-5%
O=C(Cn1ncc(Cl)c(Cl)c1=O)NCC1CCCCC1	-2%	10%	35µM*	9%	4%	-25%
COc1ccc(NS(=O)(=O)c2csc(C(N)=O)c2)cc1	-7%	12%	-18%	-10%	-3%	-15%
O=C1NC(=S)S/C1=C\c1ccc(SCc2ccccc2)o1	0%	?	25µM*	-4%	?	27µM*
CCOC(=O)c1c(C)n(-c2ccc(C)cc2)c2c(C(C(C)=O)C(=O)O)c(Br)c(O)c(O)c12 (configuration not stated)	-15%	0.89µM*	?	4%	-12%	?
N#Cc1ccc(NCCNCC(=O)N2N=CCC2C#N)nc1 (configuration not stated)	nt	-14%	nt	nt	-2%	nt
Cc1cccc(C(=O)c2c(N)sc3c2CCC(C)C3)c1 (configuration not stated)	-3%	?	-25%	5%	-8%	-24%
Cc1cc(=S)c2cccc(C)c2[nH]1	6%[57.1 µM]	35µM*	10%[57.1 µM]	10%	-3%	?
COc1cc2c(NC3CCN(C)CC3)nc(N3CCCN(C)CC3)nc2cc1OCCCCCN	25%	nt	-12%	nt	nt	nt
CC(C)(C)OC(=O)NC(Cc1ccccc1)C(=O)NC1COC2CC(n3cc(F)c(=O)[nH]c3=O)OC12 (configuration not stated)	-10%	4%	-11%	nt	6%	nt
Cc1ccc2cc(CN(Cc3ccc4c(c3)OCO4)Cc3nnnn3Cc3ccco3)c(=O)[nH]c2c1	5%	25µM*	-7%	9%	-21%	-2%
SMILES	TrxR1 substrate	Sfp PPTase inh	TrxR1 inh	IDH1 R132H inh	VDR inhibitor	PLK1 PBD block
C#CCOC(=O)/C(=C/C=C/c1ccccc1)NC(=O)c1ccccc1	-12%	6%	1%	-2%	-5%	-3%
CCc1c(-c2ccccc2OC)ncn1Cc1cccc(-c2ccccc2)c1	nt	nt	nt	nt	nt	-6%
COC(=O)c1cccc(Cn2c(Cl)c(/C=N/NC(=O)c3ccccc3Cl)sc2=O)c1	-6%	1%	?	6%	-7%	-2%
Cc1ccc(CSc2nnc(SCC(=O)N/N=C/C=C/c3ccccc3[N+](=O)[O-])s2)cc1	-13%	4%	-7%	3%	-1%	-5%
CCOc1ccc(OCC)c(NC(=O)CN2CCN(c3cccc(C)c3)CC2)c1	-4%	25µM*	3%	-3%	4%	-18%
CCN(CC)CCCNc1ccc2ncn3c4ccc(O)cc4c(=O)c1c23	-11%[57.1 µM]	nt	9%[11.4 µM]	8%	?	11µM*
Cc1cccc(NC(=O)c2ccccc2Br)n1	0%	-8%	18%	8%	-12%	27µM*
Cc1cc(C)n(CC(=O)NC2C(=O)N3C(C(=O)O)=C(CSc4nnc(C)s4)CSC23)n1 (configuration not stated)	11%	56µM*	-24%	0%	-20%	-19%
CCN(CC)CC(=O)Nc1ccc(C)cc1C(=O)c1ccccc1	6%	26%	14%	-2%	-24%	-1%
O=C(NC(N1CCCC1)C(Cl)(Cl)Cl)c1ccccc1 (configuration not stated)	2%	18%	32µM*	2%	-9%	-6%
Cc1ccc(CNC(=O)Nc2cc(C(=O)NCc3cccc(F)c3)ccc2N2CCCC2)cc1	-3%[57.1 µM]	nt	4%[57.1 µM]	9%	4%	nt
COCCN(C(=O)COC(=O)CSc1ccccc1)c1c(N)n(Cc2ccccc2)c(=O)[nH]c1=O	-4%	nt	3%	-1%	-3%	-20%
Cc1nn(Cc2cccc(C(=O)Nc3ccn(Cc4ccccc4F)n3)c2)c(C)c1[N+](=O)[O-]	1%	22µM*	9%	10%	8%	-4%
O=C(/C=C/c1ccc(NC(=O)c2ccccc2-c2ccccc2C(=O)O)cc1)c1ccccc1	-10%	-5%	-27%	-9%	20µM*	-16%
N=C(N)SCc1ncccc1O	-5%	-23%	32µM*	0%	-8%	-26%
O=[N+]([O-])c1ccc(/C([O-])=C(/C(=S)NCc2ccco2)[n+]2ccccc2)cc1	-3%	8.9µM*	-16%	-6%	-5%	-26%
COc1ccc(OCCC(=O)OCC(=O)NCc2ccco2)cc1	2%[57.1 µM]	?	?	5%	-28%	24µM*
